Bioassay records deposited in PubChem BioAssay by Buhrlage Lab, Dana-Farber Cancer Institute and Novartis Institutes for BioMedical Research (Cambridge, Mass).
Only some compounds are listed: those with a hit (about 11% of all), similar ones and a draw of the others.
USP17 inh: inhibitors of human USP17 deubiquitinase. hit rate 6.5% among 47,000. inhibition, % at 50 µM. A8MUK1. purified USP17, Ub-rhodamine cleavage fluorescence, 3 h
USP28 inh: blocks human USP28 ubiquitin-rhodamine cleavage; Q96RU2; purified USP28, Ub-rhodamine cleavage fluorescence, 30 min; inhibition, % at 25 µM; hit rate 3% among 47,000; AID 1645857
Target sequence (Q96RU2 whole entry, looked up): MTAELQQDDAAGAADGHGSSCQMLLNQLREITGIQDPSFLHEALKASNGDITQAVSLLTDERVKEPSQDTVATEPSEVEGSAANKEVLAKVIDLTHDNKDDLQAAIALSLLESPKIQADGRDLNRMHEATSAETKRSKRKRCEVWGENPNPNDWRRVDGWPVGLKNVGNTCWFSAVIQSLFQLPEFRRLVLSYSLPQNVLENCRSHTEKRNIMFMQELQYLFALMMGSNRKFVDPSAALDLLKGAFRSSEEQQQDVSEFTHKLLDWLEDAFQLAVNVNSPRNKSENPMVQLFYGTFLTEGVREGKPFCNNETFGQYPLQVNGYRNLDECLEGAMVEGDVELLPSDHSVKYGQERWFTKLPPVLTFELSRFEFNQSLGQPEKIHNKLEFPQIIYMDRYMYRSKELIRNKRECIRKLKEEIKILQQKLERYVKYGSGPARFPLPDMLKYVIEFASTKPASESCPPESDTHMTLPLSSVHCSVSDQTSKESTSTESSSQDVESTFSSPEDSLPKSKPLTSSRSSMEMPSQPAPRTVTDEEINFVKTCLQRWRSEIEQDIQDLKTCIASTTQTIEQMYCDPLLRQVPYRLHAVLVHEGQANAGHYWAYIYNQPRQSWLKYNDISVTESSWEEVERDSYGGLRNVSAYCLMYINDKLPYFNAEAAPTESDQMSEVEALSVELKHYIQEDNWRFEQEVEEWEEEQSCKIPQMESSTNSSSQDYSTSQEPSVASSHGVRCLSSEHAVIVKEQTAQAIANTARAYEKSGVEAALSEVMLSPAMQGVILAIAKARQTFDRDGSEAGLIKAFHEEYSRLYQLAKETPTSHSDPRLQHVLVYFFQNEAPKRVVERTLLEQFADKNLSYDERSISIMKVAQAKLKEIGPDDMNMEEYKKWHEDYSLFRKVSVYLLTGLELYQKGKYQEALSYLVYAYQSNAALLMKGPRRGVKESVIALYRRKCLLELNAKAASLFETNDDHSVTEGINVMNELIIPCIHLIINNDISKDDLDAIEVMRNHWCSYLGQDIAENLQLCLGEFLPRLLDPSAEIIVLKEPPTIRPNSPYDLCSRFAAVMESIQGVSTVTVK
USP30 block: blocks human USP30 ubiquitin-rhodamine cleavage | hit rate 5.3% among 47,000 | purified USP30, Ub-rhodamine cleavage fluorescence | inhibition, % at 25 µM | Q70CQ3
Numbers stand for hits; n = inactive; x = not tested or not shown. Rule as the data show it: active = inhibition above about 30%; inactive = the rest.

SMILES | USP17 inh | USP28 inh | USP30 block
CCOc1nc2cccnc2n(CC(=O)Nc2ccc3c(c2)OCO3)c1=O | n | n | n
Cc1ccccc1C(=O)N1CCN(Cc2cc(=O)c3ccccc3[nH]2)CC1 | n | n | n
Cc1ncc(-c2cncc(C3CCCN(C(=O)c4ccc5nc[nH]c5c4)C3)n2)n1C (configuration not stated) | n | n | n
O=C(NCc1nnc(SCC(=O)N2CCN(c3ccccc3)CC2)o1)c1ccccc1F | n | n | n
O=C(NC1CC1)c1ccc(-c2ccc(Cl)cc2Cl)o1 | n | n | n
O=C(c1noc2ccc(S(=O)(=O)Nc3cccc(F)c3)cc12)N1CCOCC1 | n | n | n
O=C(Cn1c(=O)c2c(ncn2C2CCCC2)n(Cc2ccccc2)c1=O)NCCc1ccc(F)cc1 | n | n | n
Cc1ccccc1C(CC(=O)Nc1ccc(F)c(F)c1)n1cccc1 (configuration not stated) | n | n | n
CC(=O)N1CC2(CCN(C(=O)c3ccccn3)CC2)Nc2ccccc21 | n | n | n
O=S(=O)(c1cc(F)cc(F)c1)N1CCc2nc3ccccc3n2CC1 | n | n | n
Cc1ccc2c(c1)C(=O)N(CC(=O)Nc1c(C)n[nH]c1C)CC1(CCOCC1)O2 | n | n | n
CCCCN1CCN(c2ccc3c(c2)CCC3)C1=O | n | n | n
COc1ccc(-n2ccc(=O)c(-c3nc(-c4ccc(F)cc4)no3)n2)cc1 | 31 | n | 35
Fc1ccc(Oc2nc(CN3CCOCC3)nc3sc4c(c23)CCC4)cc1Cl | n | n | n
COc1ccc(-c2cc(=O)[nH]c(Nc3nc(C)c4cc(C)ccc4n3)n2)cc1 | n | n | n
O=C(Nc1ccncc1)c1cc(Br)ccc1F | n | n | 35
CCc1cc(C(=O)c2ccc(OC)cc2)c(NC(=O)CSc2nnc(-c3cccs3)n2C)s1 | 61.3 | x | x
O=C(Nc1ccc(F)cc1F)NC1Cc2ccccc2C1 | n | n | 66
Cc1ccc2c(c1)N(C)C(=O)c1cc(NC(=O)c3ccc(F)cc3)ccc1O2 | n | n | 89
COc1cccc(NC(=O)N2CCc3nc(C(N)=O)sc3CC2)c1 | n | n | n
Cc1cc(=O)n(CC(=O)N2CCCc3ccccc32)c(N2CCOCC2)n1 | n | n | n
CC(C)N1C(=O)C2COCCN2C(=O)c2cc3c(cc21)OCO3 (configuration not stated) | 36.9 | x | x
CN(C)c1ccc(Nc2ncnc3c2c(-c2ccccc2)cn3-c2ccccc2)cc1 | n | n | n
COc1ccc(NS(=O)(=O)c2cccc(C(=O)NCc3ccncc3)c2)cc1 | n | n | n
COc1ccc(S(=O)(=O)N2CCN3C(=O)N(Cc4ccccn4)C(=O)C3(C)CC2)cc1 (configuration not stated) | n | n | n
SMILES | USP17 inh | USP28 inh | USP30 block
O=C(Nc1cccc(C(F)(F)F)c1)N1CCC2(CC1)Nc1ccccc1-n1cccc12 | n | n | 43
O=C(NCc1cccnc1)[C@H]1CC[C@@H]2[C@@H](CCN2Cc2ccco2)O1 | n | n | n
Cc1nc(-c2ccc(-n3cc(C(=O)Nc4cccc(F)c4)c(C)n3)cc2)no1 | 51.3 | n | n
CCc1noc(-c2ccc(OCC(=O)Nc3ccccc3C(C)C)cc2)n1 | 41 | n | n
O=C(NC1CCCCC1)C1CC(=O)N(c2cccc(-c3noc(-c4cccs4)n3)c2)C1 (configuration not stated) | 38.8 | x | x
CCN1CCN(C(=O)Cn2c(=O)[nH]c3c(-c4ccccc4)c[nH]c3c2=O)CC1 | n | n | n
COc1cc(O)cc2c1C(=O)OC(C)CCCCCCC2 (configuration not stated) | 40 | n | 37
COc1ccc2nc(Nc3nc(-c4cnc(N5CCOCC5)nc4C)cc(=O)[nH]3)nc(C)c2c1 | 52 | n | n
COc1ccc(NC(=O)C2C3C=CC4(O3)C2C(=O)N(Cc2ccc(F)cc2)C4C(=O)NC2CCCCC2)cc1 (configuration not stated) | n | n | n
O=C(Nc1ccc(-n2cccc2)c(Cl)c1)c1cccc([N+](=O)[O-])c1 | n | n | n
COc1ccc(Sc2cnc3ccccc3n2)cc1 | n | n | n
CN1CCN(CCC(=O)Nc2cc(C(F)(F)F)ccc2Cl)CC1 | n | n | n
O=C(Nc1cccc(Br)c1)c1cc(-c2cccnc2)n[nH]1 | n | 43 | 71
COc1ccc(C(=O)Nc2ccc3c(c2)C(=O)N(C)c2ccccc2O3)cc1 | n | 71 | n
COc1cccc(CN2C(=O)CCC2(C)C(=O)NC2CCCC2)c1OC (configuration not stated) | n | n | n
COc1cc2oc(C)cc(=O)c2c(O)c1CO | n | n | n
Cn1c(-c2nnc(SCC(=O)Nc3ccccc3F)o2)cc2ccccc21 | 43.2 | 41.1 | 81.8
Cn1c2ccccc2c(=O)c2c(=O)n(C3CCCCC3)c(-c3ccc([N+](=O)[O-])cc3)nc21 | n | n | n
Cc1ccc2c(c1)c(C)c(C)n2CC(O)CN1CCN(CCO)CC1 (configuration not stated) | n | n | n
O=C(Cc1ccc2c(c1)OCCO2)Nc1ccc(F)cc1F | n | x | x
CC1Oc2ccccc2C(=O)N(Cc2ccc([N+](=O)[O-])cc2)C1=O (configuration not stated) | n | 74 | n
COc1cccc(C(=O)NCc2csc(-c3ccccc3)n2)c1 | n | n | n
CCC(C(=O)N1CCC(c2nc3ccccc3cc2C(N)=O)CC1)c1ccccc1 (configuration not stated) | n | n | n
COc1ccc(-c2cc(-c3ccccc3)nc(SCC(N)=O)c2C#N)cc1OC | 75.1 | n | n
O=C(NCc1ccccn1)C1CCc2nc(N3CCN(C(=O)C4CCC4)CC3)sc2C1 (configuration not stated) | n | n | n
SMILES | USP17 inh | USP28 inh | USP30 block
CC(C)N1CCc2c(C#N)c(NCCc3ccccc3)n3cnnc3c2C1 | n | n | n
Cc1cc(C(=O)Nc2ccccc2Cl)cc2c1N(C)S(=O)(=O)c1ccccc1-2 | n | n | n
O=C(NCCc1c[nH]c2ccccc12)C(=O)Nc1cccc2ncccc12 | 41.6 | n | n
COCCCNC(=O)c1ccc(N2CCOc3ccccc32)s1 | n | n | n
COc1ccc(C(=O)N2CCCN(C3=NS(=O)(=O)C(c4ccccc4)=C3C)CC2)cc1 | n | n | n
c1ccc2c(c1)CCN(c1ncnc3sc4c(c13)CCCC4)C2 | n | n | n
COC[C@H]1C[C@@H]2CN(S(=O)(=O)c3ccc4ccccc4c3)C(C)[C@H]1N2C (some centres not stated) | n | n | n
COc1ccc(C(NC(=O)c2ccccc2C(=O)O)c2ccccc2)cc1 (configuration not stated) | n | n | n
Clc1ccc2nc3c(c(Nc4[nH]ncc4-c4ccccc4)c2c1)CCC3 | n | n | n
CCOc1ccccc1NC(=O)NC1Cc2ccccc2C1 | n | n | n
O=S(=O)(Nc1ccc(O)cc1)c1ccc2oc3ccc(S(=O)(=O)Nc4ccc(O)cc4)cc3c2c1 | 54 | n | 34
